# Bioassay records: PubChem, several laboratories
# Most compounds without a hit are left out; they make up all but 8.9% or so of the library.
# D1 mod: allosteric modulators of human D1 dopamine receptor; HEK293 D1, CRE-luciferase, dopamine EC30 potentiation; actives deviate in either direction; P21728; hit rate 5.9% among 58,000; B-score at 10 µM;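 active means luminescence count or its row- and column-corrected plate score outside the 99.7% band of the plate's sample wells, on either side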
# M1 agonist: M1 muscarinic receptor agonism; B-score at 10 µM; hit rate 3% among 64,000; CHO-M1 cells, Fluo-4 calcium fluorescence, agonist mode; active compounds read high;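 active means fluorescence rise, raw or as B-score row- and column-corrected plate score, outside the 99.7% band of its plate's samples, either direction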
# M1 antagonist: M1 muscarinic receptor (rat) antagonism. hit rate 3.4% among 64,000. CHO-M1 cells, Fluo-4 calcium, ACh EC80 antagonist mode; active compounds read low. B-score at 10 µM. P08482. AID 628;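 active means calcium fluorescence response, raw or row-and-column corrected B-score, differing from the plate sample mean either way at a set confidence level, mostly lower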
# Target sequence (P08482 whole entry, looked up): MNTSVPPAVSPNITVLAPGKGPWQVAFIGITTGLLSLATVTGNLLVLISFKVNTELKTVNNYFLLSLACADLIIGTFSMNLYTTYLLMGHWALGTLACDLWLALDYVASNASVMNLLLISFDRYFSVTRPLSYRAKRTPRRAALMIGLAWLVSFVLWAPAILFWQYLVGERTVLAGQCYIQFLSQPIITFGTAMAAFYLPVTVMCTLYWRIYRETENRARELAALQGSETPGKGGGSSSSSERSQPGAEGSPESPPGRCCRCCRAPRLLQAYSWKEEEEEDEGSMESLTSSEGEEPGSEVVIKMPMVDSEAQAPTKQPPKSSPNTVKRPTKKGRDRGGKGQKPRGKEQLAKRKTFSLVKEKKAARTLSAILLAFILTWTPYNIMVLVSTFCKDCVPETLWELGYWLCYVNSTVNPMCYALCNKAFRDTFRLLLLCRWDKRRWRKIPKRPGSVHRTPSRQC
# Htt clearance: compounds clearing mutant huntingtin protein. HeLa Exon1htt(103Q)mCFP, aggregate imaging; zero = plate's median compound well. inhibition, % at 1.5 µM. hit rate 0.42% among 47,000. AID 853;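 active means inhibition of aggregate fluorescence above about 70%, also judged a hit by eye on the cell image, limit read from the data, passing the limit was not always enough; inconclusive means no rule stated for this call; inactive means not judged a hit on image review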;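 further: cells exposed to compound for three days before fixation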
# WNV protease inh: blocks West Nile virus NS2B-NS3 protease activity; P06935; hit rate 0.18% among 65,000; WNV NS2B-NS3 protease, fluorogenic substrate Ex360/Em465; active compounds read low; z-score (no concentration beside the values); in the data active means z-score below about -3
# M1 agonist conf: confirmation of rat M1 muscarinic receptor agonists; fluorescence change (max-min) at 10 µM; CHO-M1 cells, Fluo-4 calcium fluorescence, agonist mode; actives lie on both sides; AID 1488; hit rate 19% among 1,700; shares compounds with M1 agonist;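 active means fluorescence change differs from the solvent-only DMSO control mean at a set confidence level in both duplicate runs; inconclusive means differs from solvent-only control mean in just one of two runs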;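 further: an EC20 dose of acetylcholine follows compound addition during the same imaging run; raw fluorescence intensity difference in instrument units with no normalization to controls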
# M4 agonist ctr: counter-screen for M1 agonists: activity at rat M4 receptor; shares compounds with M1 agonist; CHO M4/Gqi5 cells, Fluo-4 calcium fluorescence, agonist mode; actives lie on both sides; fluorescence change (max-min) at 10 µM; hit rate 9% among 1,700;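 active means fluorescence change differing from the plate's solvent-only control wells at 99.7% confidence in both duplicates, whether higher or lower; inconclusive means differs from solvent controls in only one of two duplicates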
# Starred values were filed as active, the others as inactive; ? = inconclusive; · = not tested or not shown.
SMILES,D1 mod,M1 agonist,M1 antagonist,Htt clearance,WNV protease inh,M1 agonist conf,M4 agonist ctr
O=C(O)CCNS(=O)(=O)c1ccc(Oc2ccccc2)cc1,-0.58,-0.54,-0.0097,·,-1.7,·,·
Cc1ccc(N(C(C)C(=O)N2CCC(C)CC2)S(C)(=O)=O)cc1C (stereo not given),0.092,2.5*,-0.16,52,1.6,-6.7,-15
CCOc1ccccc1CN1C(=O)NC(C)(c2ccccc2)C1=O (stereo not given),-0.6,-0.31,0.065,0,-0.17,·,·
CC1(C)CC(=O)C=C(Nc2ccccc2NC(=O)c2cnccn2)C1,·,21*,-1.8*,·,0.17,-13,-23
CCN1CCN(Cc2ccccc2NC(=O)Nc2ccc(C)cc2)CC1,-2.3,-0.46,-1,·,-0.3,·,·
CN1CCN(c2nc3c(c(=O)[nH]c(=O)n3C)n2CCSc2ncccn2)CC1,-0.039,-0.43,-0.74,·,0.81,·,·
CC(C)N(C(=O)NC(=O)NCC1CCCO1)S(C)(=O)=O (stereo not given),-0.26,0.27,0.44,-5,0.23,·,·
CC(=O)c1c(C)[nH]c(C(=O)CSc2nnc(-c3ccco3)n2Cc2ccccc2)c1C,-0.37,2.6*,-0.94,·,-0.24,-6.6,-34
CCOC(=O)Nc1c(O)ccc2oc(C)c(-c3ccccc3)c12,-0.41,2.4,0.00053,-17,0.78,·,·
CCn1c(-c2ccc(C)cc2)n[nH]c1=S,·,·,·,-18,·,·,·
CC(=O)c1ccc(Cc2cnc(N)s2)cc1,1.7,2.9*,0.95,-70,-0.18,9.8,-11
CCOC(=O)C1CCCN(C(=O)CCCn2nc(C)n3c(cc4sccc43)c2=O)C1 (stereo not given),1.3,42*,-0.67,·,-1.5,335*,?
C[C@H](NC(=O)OC(C)(C)C)c1nnc(SCC(=O)c2ccc(Cl)cc2)o1,-0.28,5.5*,-2.3,·,0.28,7.4,-11
CCN(CC)S(=O)(=O)c1ccc2oc(C(=O)NCC3COc4ccccc4O3)c(C)c2c1 (stereo not given),·,0.1,-0.5,·,-0.6,·,·
COc1ccc(OC)c(C(C)NC=O)c1 (stereo not given),-0.16,-0.34,0.38,10,-1.2,·,·
O=C(Nc1cccnc1)c1ccccc1F,-0.13,-0.93,-0.064,-62,-0.29,·,·
CCOc1cc2c(cc1OCC)C(c1cc(OC)c(O)c(OC)c1)NCC2 (stereo not given),0.76,0.49,0.062,·,1.7,·,·
COc1ccc(Cn2nnnc2C(c2ccccc2Cl)N2CCN(C3CCCC3)CC2)cc1 (stereo not given),-0.55,-1.4,-2,-1,-1,·,·
Cc1nnc(SCCCn2c(N3CCN(c4ccccc4)CC3)nc3c2c(=O)[nH]c(=O)n3C)s1,0.91,11*,-2.1*,51,-0.99,-19,?
Cc1nnc(N2CCOCC2)c2ccccc12,·,-0.21,0.69,·,-1,·,·
COC(=O)c1ccc(NC(=O)Nc2ccc(F)cc2)cc1,-3.7*,15*,-3.4*,·,0.07,33,52
Cc1oc(-c2ccc(Cl)cc2)nc1CN1CCC(C(=O)N2CCc3ccccc3C2)CC1,-0.63,5.7*,-3.7*,·,-0.13,?,-72
CCOc1ccc2noc3c2c1C(=O)c1ccccc1-3,3.6,397*,-9.6*,·,0.74,3216*,2874*
O=C(N1CCOCC1)C1(c2ccccc2)CCCCC1,1.1,-0.18,0.17,-23,0.48,·,·
COc1ccc(/C(O)=C2/C(=O)C(=O)N(CCCN(C)C)C2c2cccnc2)cc1 (stereo not given),-1.2,0.23,0.043,·,-0.39,·,·
SMILES,D1 mod,M1 agonist,M1 antagonist,Htt clearance,WNV protease inh,M1 agonist conf,M4 agonist ctr
Cc1c(NC(=O)CCC(=O)N2CCCCC2)c(=O)n(-c2ccccc2)n1C,0.12,-0.13,-0.87,·,0.6,·,·
O=C(Nc1cccc(-c2cn3cccnc3n2)c1)c1ccc2c(c1)OCO2,0.036,3*,0.72,·,1.9,?,?
CCCn1c(C2CC(=O)N(c3cc(OC)ccc3OC)C2)nc2ccccc21 (stereo not given),-0.11,3.7*,-0.24,·,-0.76,-14,-56
O=C(CCC1CCCCC1=O)c1ccccc1 (stereo not given),-0.35,-0.18,-0.49,21,0.42,·,·
C=CCn1c(SCCOC)nc2c1c(=O)[nH]c(=O)n2C,2.6,-0.18,0.8,·,-1.5,·,·
COc1cc(NC(=O)c2ccco2)c(OC)cc1NC(=O)CSc1nnc(-c2cccs2)n1C,0.16,6.2*,-0.8,-21,-0.04,-32*,?
CC1Cc2ccccc2N1C(=O)CCNS(=O)(=O)c1cccc2nsnc12 (stereo not given),-0.77,2.7*,-0.04,·,1.4,?,?
CCOCC(=O)Nc1ccccc1C(=O)OCC,2.9,0.37,0.38,·,0.76,·,·
